# Screening results: PubChem, National Center for Advancing Translational Sciences (NCATS)
# D1 antagonist: antagonists of human D1 dopamine receptor; P21728; HEK293 TREx D1 cells, calcium flux, dopamine EC80; active compounds read low; activity change, negative = inhibition, % at 10 µM; 3.2% of 360,000 active; AID 504652; in the data active = activity change below about -30%
# Target sequence (P21728 whole entry, looked up): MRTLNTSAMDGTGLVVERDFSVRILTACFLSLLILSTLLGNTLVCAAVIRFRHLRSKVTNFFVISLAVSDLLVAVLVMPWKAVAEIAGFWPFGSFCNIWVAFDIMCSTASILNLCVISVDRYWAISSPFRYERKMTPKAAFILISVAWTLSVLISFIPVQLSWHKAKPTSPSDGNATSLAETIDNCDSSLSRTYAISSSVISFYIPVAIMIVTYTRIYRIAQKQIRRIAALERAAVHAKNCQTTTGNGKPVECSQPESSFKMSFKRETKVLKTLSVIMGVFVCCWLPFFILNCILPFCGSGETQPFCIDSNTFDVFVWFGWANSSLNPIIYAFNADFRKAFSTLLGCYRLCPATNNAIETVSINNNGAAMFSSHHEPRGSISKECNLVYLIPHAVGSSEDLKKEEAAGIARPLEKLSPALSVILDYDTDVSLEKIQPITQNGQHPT
#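 Tetracycline-induced HEK293 T-REx cells with force-coupled D1 receptor were loaded with a no-wash calcium dye. Compound was added after a 10 s baseline and read kinetically for 180 s; EC80 dopamine was then added and calcium flux followed another 180 s.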
# D3 antag: blocks the human D3 dopamine receptor; P35462; D3R cells, DiscoveRx beta-arrestin luminescence, antagonist mode; active compounds read low; max response, negative = inhibition, %; 2.5% of 360,000 active; in the data active = max response below about -50%
#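 Cells expressing the human receptor were seeded at 1500 cells/well, incubated overnight at 37 degrees C in 5% CO2, then exposed to library compounds with dopamine controls for 90 minutes at 37 degrees C before luminescent detection.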
# D1 potentiator: enhances dopamine response at the human D1 receptor. HEK293 TREx D1 cells, calcium flux, dopamine EC20 potentiation. potentiation, % at 10 µM. P21728. 0.036% of 360,000 active. AID 504651; in the data active = potentiation above about 30%
# DRD3 agonist: agonists of human D3 dopamine receptor; D3R DiscoveRx beta-arrestin cells, luminescence, 90 min; max activation, %; 0.58% of 410,000 active; AID 652048; in the data active = max activation above about 30%
#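 Cells at 1500/well, incubated overnight, then treated with pinned compounds (dopamine as control) for 90 min at 37 degrees C. DiscoveRx reagent added for 30 - 60 minutes at room temperature; luminescence read.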
# D1 agonist: agonists of human D1 dopamine receptor. 1% of 360,000 active. activation, % at 2 µM. HEK293 T-REx D1 cells, calcium flux, agonist mode. P21728; in the data active = activation above about 30%
#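 Agonism was scored from calcium flux recorded over 180 s (1 read/s) after pintool compound addition, following a 10-cycle baseline. Cells were inducible force-coupled HEK293 TREx D1, plated overnight at 30 C and loaded with no-wash calcium dye.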
# Numbers stand for hits; – = inactive; · = no result given. In the library only some 6% were active in any assay of this set; here they are far more common.
SMILES,D1 antagonist,D3 antag,D1 potentiator,DRD3 agonist,D1 agonist
CN(C)c1ccc(N=C/C=C2/N(C)c3ccccc3C2(C)C)cc1,-30,–,–,–,–
CC(C)(C)c1nn(-c2ccccc2)c2[nH]c(=O)c(C=O)cc12,–,-101,–,–,–
Nc1nonc1C(=O)NCCNCc1ccccc1OCc1ccc(F)cc1,–,–,–,–,30
Cc1ccc(-n2c3c(c(=O)[nH]c2=O)C(NC(=O)C(C)(C)C)(C(F)(F)F)C(=O)N3)cc1 (centres undefined),-74,·,–,–,–
COc1ccc(C(=O)NCCSCc2ccccc2)cc1OC,–,-51,–,–,–
NS(=O)(=O)c1ccc(NC(=O)c2cccc3ccccc23)cc1,-36,–,–,–,–
Cc1ccc(C)c(NC(=O)Cn2c(=O)n(Cc3ccc4c(c3)OCO4)c(=O)c3oc4ccccc4c32)c1,–,·,–,–,–
Cc1ccc(-n2c3c(cc(C(=O)Nc4ccccc4C(N)=O)c2=O)C(=O)CC(C)(C)C3)cc1,–,·,–,–,–
Cc1cccc(NC(=O)CSc2nc3c([nH]c4ccccc43)c(=O)n2C)c1C,-51,·,–,–,–
CCCCCc1ccc(C)cc1O,·,·,·,–,·
CCc1ccc(Nc2n[n+](-c3ccccc3)c(-c3cccc(C)c3)s2)cc1,–,-52,–,–,–
CCOC(=O)Cc1csc(NC(=O)c2csc3c2CCCC3)n1,–,-63.4,–,–,–
Cn1ncc2c(NCc3cccc(Cl)c3)ncnc21,-38,·,–,–,–
COc1ccc(OC)c(CCNC(=O)c2cc3cccc4c3n2CC(C)S4)c1 (centres undefined),–,·,–,–,–
COc1cccc(Oc2cn[nH]c2-c2ccc(O)cc2O)c1,–,–,–,–,–
CCN1c2ccccc2-c2nc(SCC(=O)Nc3cc(F)ccc3F)ncc2S1(=O)=O,–,·,–,–,–
COc1ccccc1CNc1ccc(Br)cn1,–,–,–,33,–
CCOC(=O)c1ccccc1NC(=O)CSc1nnnn1C1CCCCC1,–,-77,–,–,–
COc1ccc(CCNC(=O)COc2ccc(-c3ccc(C)cc3)cc2)cc1OC,-31,–,–,–,–
O=C(Nc1cccc(Cl)c1)C1CCCN(c2nn3cc(-c4ccc(F)cc4)nc3s2)C1 (centres undefined),–,·,–,–,–
COc1ccccc1C(=O)Nc1cc(Cl)ccc1O,–,–,–,–,–
COc1ccc(-n2c(Cc3cccn3C)nnc2SCC(=O)Nc2cccc(OC)c2)cc1,–,–,–,–,–
O=C(Nc1ccc(C(=O)N2CCN(c3ccccc3F)CC2)cc1)c1nsc2ccccc12,–,·,–,–,–
COc1cc(C(CC(=O)N2CCN(c3ccccc3)CC2)c2c(OC)cc(OC)c3ccc(=O)oc23)cc(OC)c1OC (centres undefined),-42,–,–,–,–
CCS(=O)(=O)c1ncc(Cl)c(C(=O)N2CCN(c3cccc(Cl)c3)CC2)n1,-31,·,–,–,–
SMILES,D1 antagonist,D3 antag,D1 potentiator,DRD3 agonist,D1 agonist
COc1ccc(NC(=O)CSc2nnc(Cc3cccn3C)n2-c2ccc(C)cc2)cc1OC,-39.3,–,–,30.5,–
OC[C@H]1OC([S-])[C@H](O)[C@@H](O)[C@@H]1O.[Au+] (some centres undefined),·,·,·,–,·
O=C(NCCCN1CCC(Cc2ccccc2)CC1)c1ccc(CS(=O)c2ccccc2Cl)o1 (centres undefined),·,-108,·,–,·
Cc1cc(O)c(NC(=S)NC(=O)c2ccc(-c3ccc(Cl)cc3)o2)cc1C,-34,-76,–,–,–
C[C@H](CO)N1C[C@H](C)[C@@H](CN(C)S(=O)(=O)c2ccccc2)Oc2ccc(NC(=O)CCC(F)(F)F)cc2C1=O,·,–,·,34.8,·
CC(NC(=O)[C@@H](C)NC(=O)[C@@H]1Cc2ccccc2CN1C(=O)OC(C)(C)C)c1ccccc1 (some centres undefined),–,–,–,–,–
COc1cccc(NC(=O)CN2C(=O)c3cccc4cccc2c34)c1,–,·,–,–,–
COc1ccc(Cl)cc1/C=C/c1ccc2cccc(O)c2n1,–,-84,–,–,–
